Measured potencies and affinities stand elsewhere. Results filed as inconclusive are left out. Active and inactive are the calls of the source. Unless noted, how the calls were made is not given here.
Assays:
[1] = cytotoxicity in PAX8-dependent RMG-1 cells, dose response, cell-based, cherry-pick (AID 687029;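 active means signal drop whose fitted half-maximal concentration is at most twice the top valid dose, in every test run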;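 further: cells exposed to compound for 96 hours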)
[2] = cytotoxicity in IOSE-T80 ovarian epithelial cells, dose response, selectivity assay for PAX8 inhibitor project, cell-based, cherry-pick (AID 687032;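 active means fitted half-maximal concentration for viability loss no higher than twice the top valid dose, in every repeat run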;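 further: cells exposed to compound for 96 h before reading; 0% = neutral control wells and -100% = 2 µM mitoxantrone kill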)
[3] = inhibitors of CMV-promoter luciferase reporter, dose response, counter-screen for Pax8 inhibitor project, cell-based, HEK293, luminescence, dry powder (AID 743020;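 active means signal-lowering compounds whose fitted half-maximal concentration is at or below twice the top tested dose in every run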;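 further: HEK293 cells stably expressing the CMV luciferase reporter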)
[4] = non-specific cell cytotoxicity, dose response, cytotoxicity control for PAX8 inhibitor project, plate reader, dry powder samples (AID 743021)
[5] = NIH:OVCAR-3 ovarian cancer cell cytotoxicity, dose response, PAX8 inhibitor project, plate reader, dry powder samples (AID 743044); details: max activity: at 35 µM, hits give low values unless noted
[6] = IOSE-T80 ovarian epithelial cell cytotoxicity, dose response, cytotoxicity control for PAX8 inhibitor project, plate reader, dry powder samples (AID 743045);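 further: 0% = neutral control median and -100% = positive control median; more negative values mean more cell killing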
[7] = A2780 ovarian cancer cell cytotoxicity, dose response, cytotoxicity control, plate reader, dry powder samples (AID 743046);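 further: 0% = neutral control wells and -100% = cytotoxic reference compound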

Cc1ccc(S(=O)(=O)N2CC[C@@H]3[C@H](CO)N(C)c4ccc(-c5ccc(C#N)cc5)cc4[C@@H]32)cc1
inactive: outcome [1] | outcome [2] | outcome [3] | outcome [4] | max activity [5] 67.4% [at 2.1 µM, hits give low values] | outcome [6] | outcome [7]

O=C(Nc1cccc(F)c1)N1CCCCN2[C@@H](CO)[C@@H](c3ccc(C#Cc4ccccc4)cc3)[C@@H]2C1
inactive: outcome [1] | outcome [2] | outcome [3] | outcome [4] | outcome [6] | outcome [7]

C[C@H]1CCCCO[C@@H](CN(C)Cc2ccc(C(F)(F)F)cc2)[C@@H](C)CN([C@@H](C)CO)C(=O)c2cc(NS(=O)(=O)c3ccccc3)ccc2O1
inactive: outcome [1] | outcome [2] | outcome [3] | outcome [4] | outcome [6] | outcome [7]

C[C@@H]1CN([C@H](C)CO)C(=O)c2cc(NC(=O)Nc3ccc(C(F)(F)F)cc3)ccc2O[C@@H](C)CCCCO[C@H]1CN(C)C(=O)Nc1ccc(C(F)(F)F)cc1
inactive: outcome [1] | outcome [2] | outcome [3] | outcome [4] | outcome [6]

C[C@H](CO)N1C[C@H](C)[C@@H](CN(C)Cc2ccc(Oc3ccccc3)cc2)Oc2ccc(NS(=O)(=O)c3ccc(Cl)cc3)cc2CC1=O
inactive: outcome [1] | outcome [2] | outcome [3] | outcome [4] | outcome [6] | outcome [7]

C[C@@H]1CN([C@@H](C)CO)C(=O)c2cc(NS(=O)(=O)c3ccc(F)cc3)ccc2O[C@@H](C)CCCCO[C@@H]1CN(C)Cc1ccc(C(F)(F)F)cc1
inactive: outcome [1] | outcome [2] | outcome [3] | outcome [4] | outcome [6]

C[C@@H]1CCCCO[C@H](CN(C)Cc2ccc(C(F)(F)F)cc2)[C@H](C)CN([C@@H](C)CO)C(=O)c2cc(NC(=O)Nc3ccc4c(c3)OCO4)ccc2O1
inactive: outcome [1] | outcome [2] | outcome [3] | outcome [4] | outcome [6]

C[C@@H]1CCCCO[C@@H](CN(C)Cc2ccc(C(F)(F)F)cc2)[C@H](C)CN([C@@H](C)CO)C(=O)c2cc(NC(=O)Cc3ccccc3)ccc2O1
inactive: outcome [1] | outcome [2] | outcome [3] | outcome [4] | outcome [6] | outcome [7]

Cc1ccc(S(=O)(=O)Nc2ccc3c(c2)C(=O)N([C@@H](C)CO)C[C@H](C)[C@@H](CN(C)Cc2ccc(C(F)(F)F)cc2)OCCCC[C@@H](C)O3)cc1
inactive: outcome [1] | outcome [2] | outcome [3] | outcome [4] | outcome [6] | outcome [7]

C[C@@H]1CCCCO[C@@H](CN(C)Cc2ccc(C(F)(F)F)cc2)[C@H](C)CN([C@@H](C)CO)C(=O)c2cc(NC(=O)NC3CCCCC3)ccc2O1
inactive: outcome [1] | outcome [2] | outcome [3] | outcome [4] | outcome [6] | outcome [7]

COc1ccccc1NC(=O)N1CCCCN2[C@@H](CO)[C@@H](c3ccc(C#Cc4ccccc4)cc3)[C@@H]2C1
inactive: outcome [1] | outcome [2] | outcome [3] | outcome [4] | outcome [6] | outcome [7]

O=C(C[C@@H]1CC[C@@H]2[C@H](COC[C@@H](O)CN2C(=O)Nc2ccc(Cl)c(Cl)c2)O1)NCc1ccc(Cl)cc1
inactive: outcome [1] | outcome [2] | outcome [3] | outcome [4] | outcome [6]

COc1ccc(S(=O)(=O)Nc2ccc3c(c2)C(=O)N([C@H](C)CO)C[C@@H](C)[C@H](CN(C)S(=O)(=O)c2ccc(Cl)cc2)OCCCC[C@H](C)O3)cc1
inactive: outcome [1] | outcome [2] | outcome [3] | outcome [4] | outcome [6] | outcome [7]

CCc1ccc(/C=C2\SC(=S)N(CCCC(=O)N(CCO)c3ccccc3)C2=O)cc1
inactive: outcome [1] | outcome [2] | outcome [3] | outcome [4] | outcome [6] | outcome [7]

O=C1CN(S(=O)(=O)Cc2ccccc2)C[C@@H]2[C@@H](c3ccc(C#CC4CC4)cc3)[C@@H](CO)N12
inactive: outcome [1] | outcome [2] | outcome [3] | outcome [4] | outcome [6] | activity change, negative = cytotoxicity [7] 19% [at 8 µM]

OC[C@@H]1[C@H](c2ccc(-c3ccc(F)cc3)cc2)[C@@H]2CN(CCC(F)(F)F)CCCCN12
inactive: outcome [1] | outcome [2] | outcome [3] | outcome [4] | outcome [6] | outcome [7]

COc1ccc(S(=O)(=O)Nc2ccc3c(c2)C(=O)N([C@H](C)CO)C[C@@H](C)[C@@H](CN(C)Cc2ccc(C(F)(F)F)cc2)OCCCC[C@@H](C)O3)cc1
inactive: outcome [1] | outcome [2] | outcome [3] | outcome [4] | outcome [6]

C[C@H]1CCCCO[C@@H](CN(C)Cc2ccccc2)[C@@H](C)CN([C@@H](C)CO)C(=O)c2cc(NC(=O)Nc3ccc(C(F)(F)F)cc3)ccc2O1
inactive: outcome [1] | outcome [2] | outcome [3] | outcome [4] | outcome [6] | outcome [7]

COc1ccc(S(=O)(=O)Nc2ccc3c(c2)C(=O)N([C@H](C)CO)C[C@H](C)[C@@H](CN(C)S(=O)(=O)c2ccc(F)cc2)OCCCC[C@H](C)O3)cc1
inactive: outcome [1] | outcome [2] | outcome [3] | outcome [4] | outcome [6]

C[C@@H]1CN([C@H](C)CO)C(=O)c2cc(NC(=O)Nc3ccc(C(F)(F)F)cc3)ccc2O[C@@H](C)CCCCO[C@@H]1CN(C)Cc1ccc2c(c1)OCO2
inactive: outcome [1] | outcome [2] | outcome [3] | outcome [4] | outcome [6] | outcome [7]

COc1ccc(-c2ccc3c(c2)[C@@H]2[C@@H](CCN2C(=O)C2CCCCC2)[C@H](CO)N3C)cc1
inactive: outcome [1] | outcome [2] | outcome [3] | outcome [4] | outcome [6]

C[C@@H]1CN([C@@H](C)CO)C(=O)Cc2cc(NS(=O)(=O)c3ccc(F)cc3)ccc2O[C@H]1CN(C)Cc1ccc(C(F)(F)F)cc1
inactive: outcome [1] | outcome [2] | outcome [3] | outcome [4] | outcome [6] | outcome [7]

Cc1ccc(S(=O)(=O)Nc2ccc3c(c2)C(=O)N([C@@H](C)CO)C[C@H](C)[C@@H](CN(C)Cc2ccc(C(F)(F)F)cc2)OCCCC[C@H](C)O3)cc1
inactive: outcome [1] | outcome [2] | outcome [3] | outcome [4] | outcome [6]

O=S(=O)(Nc1cccc2cccnc12)c1ccccc1
inactive: outcome [1] | outcome [2] | outcome [3] | outcome [4] | outcome [6] | outcome [7]

C[C@H](CO)N1C[C@H](C)[C@@H](CN(C)Cc2ccc(-c3ccccc3)cc2)Oc2ccc(NS(=O)(=O)c3ccc(F)cc3)cc2CC1=O
inactive: outcome [1] | outcome [2] | outcome [3] | outcome [4] | outcome [6] | outcome [7]

COc1cccc2sc(N(CCCN(C)C)C(=O)CCS(=O)(=O)c3ccccc3)nc12
inactive: outcome [1] | outcome [2] | outcome [3] | outcome [4] | outcome [6] | outcome [7]

Cc1cccc(S(=O)(=O)N2CCCCN3[C@H](CO)[C@H](c4ccc(C#C[C@H](C)O)cc4)[C@H]3C2)c1
inactive: outcome [1] | outcome [2] | outcome [3] | outcome [4] | outcome [6] | outcome [7]

C[C@H]1CCCCO[C@H](CN(C)Cc2ccc(C(F)(F)F)cc2)[C@@H](C)CN([C@@H](C)CO)C(=O)c2cc(NC(=O)Cc3ccccc3)ccc2O1
inactive: outcome [1] | outcome [2] | outcome [3] | outcome [4] | outcome [6] | outcome [7]

COc1ccc2c3c(n(C)c2c1)[C@H](CO)N(C(=O)Nc1ccc(F)cc1)CC31CCN(C(=O)c2ccc3c(c2)OCO3)CC1
inactive: outcome [1] | outcome [2] | outcome [3] | outcome [4] | outcome [6]

C[C@@H]1CCCCO[C@H](CN(C)Cc2ccc(Cl)c(Cl)c2)[C@@H](C)CN([C@@H](C)CO)C(=O)c2cc(NC(=O)Nc3ccc(F)cc3)ccc2O1
inactive: outcome [1] | outcome [2] | outcome [3] | outcome [4] | outcome [6]

O=C(c1ccccc1F)N1CC(=O)N2[C@@H](CO)[C@@H](c3ccc(C#Cc4ccc(F)cc4)cc3)[C@@H]2C1
inactive: outcome [1] | outcome [2] | outcome [3] | outcome [4] | outcome [6] | outcome [7]

CCCC#Cc1ccc([C@H]2[C@@H](CO)N3CCCCN(S(=O)(=O)Cc4ccccc4)C[C@H]23)cc1
inactive: outcome [1] | outcome [2] | outcome [3] | outcome [4] | outcome [6] | outcome [7]

O=C1CN(S(=O)(=O)Cc2ccccc2)C[C@@H]2[C@@H](c3ccc(C#CCC4CCCC4)cc3)[C@@H](CO)N12
inactive: outcome [1] | outcome [2] | outcome [3] | outcome [4] | outcome [6]

C[C@@H]1CCCCO[C@H](CN(C)Cc2ccc(Cl)c(Cl)c2)[C@@H](C)CN([C@@H](C)CO)C(=O)c2cc(NC(=O)Cc3ccccc3)ccc2O1
inactive: outcome [1] | outcome [2] | outcome [3] | outcome [4] | outcome [6] | outcome [7]

C[C@@H]1CCCCO[C@H](CN(C)Cc2ccc(C(F)(F)F)cc2)[C@@H](C)CN([C@@H](C)CO)C(=O)c2cc(NS(=O)(=O)c3ccc(F)cc3)ccc2O1
inactive: outcome [1] | outcome [2] | outcome [3] | outcome [4] | outcome [6]

C[C@@H]1CN([C@H](C)CO)C(=O)c2cc(NC(=O)CCC(F)(F)F)ccc2O[C@@H](C)CCCCO[C@@H]1CN(C)Cc1ccc(Cl)c(Cl)c1
inactive: outcome [1] | outcome [2] | outcome [3] | outcome [4] | outcome [6]

C[C@@H]1CCCCO[C@@H](CN(C)Cc2ccc(C(F)(F)F)cc2)[C@H](C)CN([C@H](C)CO)C(=O)c2cc(NS(=O)(=O)c3ccc(F)cc3)ccc2O1
inactive: outcome [1] | outcome [2] | outcome [3] | outcome [4] | outcome [6]

From PubChem BioAssay
